The results in this text go back to PubChem BioAssay (NCATS).

Several values for one entry are separate records, joined by “and”; a condition that tells them apart may be missing. Equal entries are not always repeated. Inconclusive results are not listed. Activity calls are given as the source filed them. Unless noted, the call rests on the fitted dose curve.

Sequence of Estrogen receptor (Homo sapiens) (P03372 whole entry, looked up): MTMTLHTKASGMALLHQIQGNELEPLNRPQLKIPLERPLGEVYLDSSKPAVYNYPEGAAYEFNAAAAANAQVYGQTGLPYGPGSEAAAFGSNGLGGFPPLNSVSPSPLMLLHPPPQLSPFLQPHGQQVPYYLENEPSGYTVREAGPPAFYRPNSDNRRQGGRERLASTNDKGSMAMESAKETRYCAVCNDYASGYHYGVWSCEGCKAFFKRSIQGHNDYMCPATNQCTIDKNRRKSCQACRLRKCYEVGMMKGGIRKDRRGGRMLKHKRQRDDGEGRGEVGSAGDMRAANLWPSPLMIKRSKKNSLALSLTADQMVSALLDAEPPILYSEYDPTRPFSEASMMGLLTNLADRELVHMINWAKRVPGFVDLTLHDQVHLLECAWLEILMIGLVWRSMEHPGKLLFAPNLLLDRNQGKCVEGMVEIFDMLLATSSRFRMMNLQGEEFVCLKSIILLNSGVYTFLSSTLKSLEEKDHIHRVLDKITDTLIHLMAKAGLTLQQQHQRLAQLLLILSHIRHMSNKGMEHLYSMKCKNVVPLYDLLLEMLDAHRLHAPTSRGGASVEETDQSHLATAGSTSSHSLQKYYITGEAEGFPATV
Sequence of Glucocorticoid receptor (Homo sapiens) (P04150 whole entry, looked up): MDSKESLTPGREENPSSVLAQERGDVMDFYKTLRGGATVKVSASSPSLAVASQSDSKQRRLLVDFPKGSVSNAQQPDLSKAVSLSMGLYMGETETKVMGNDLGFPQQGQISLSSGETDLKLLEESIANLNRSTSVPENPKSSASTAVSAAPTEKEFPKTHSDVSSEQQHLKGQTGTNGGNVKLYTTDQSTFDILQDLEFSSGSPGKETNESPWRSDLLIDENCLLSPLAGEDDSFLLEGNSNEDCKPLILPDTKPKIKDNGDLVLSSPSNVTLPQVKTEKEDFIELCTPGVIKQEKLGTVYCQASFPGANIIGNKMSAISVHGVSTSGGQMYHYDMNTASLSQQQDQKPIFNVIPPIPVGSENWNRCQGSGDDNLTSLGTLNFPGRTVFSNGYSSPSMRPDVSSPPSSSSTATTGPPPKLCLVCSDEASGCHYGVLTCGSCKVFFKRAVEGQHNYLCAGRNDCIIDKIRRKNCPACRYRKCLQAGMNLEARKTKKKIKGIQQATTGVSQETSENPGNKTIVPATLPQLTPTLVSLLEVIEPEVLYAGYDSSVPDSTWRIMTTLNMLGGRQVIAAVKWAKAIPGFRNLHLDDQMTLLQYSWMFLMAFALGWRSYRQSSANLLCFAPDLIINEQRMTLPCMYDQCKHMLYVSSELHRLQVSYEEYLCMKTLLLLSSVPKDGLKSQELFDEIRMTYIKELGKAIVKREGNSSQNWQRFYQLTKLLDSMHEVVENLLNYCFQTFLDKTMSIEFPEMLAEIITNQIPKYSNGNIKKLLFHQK
Sequence of Bile acid receptor (Homo sapiens) (Q96RI1 whole entry, looked up): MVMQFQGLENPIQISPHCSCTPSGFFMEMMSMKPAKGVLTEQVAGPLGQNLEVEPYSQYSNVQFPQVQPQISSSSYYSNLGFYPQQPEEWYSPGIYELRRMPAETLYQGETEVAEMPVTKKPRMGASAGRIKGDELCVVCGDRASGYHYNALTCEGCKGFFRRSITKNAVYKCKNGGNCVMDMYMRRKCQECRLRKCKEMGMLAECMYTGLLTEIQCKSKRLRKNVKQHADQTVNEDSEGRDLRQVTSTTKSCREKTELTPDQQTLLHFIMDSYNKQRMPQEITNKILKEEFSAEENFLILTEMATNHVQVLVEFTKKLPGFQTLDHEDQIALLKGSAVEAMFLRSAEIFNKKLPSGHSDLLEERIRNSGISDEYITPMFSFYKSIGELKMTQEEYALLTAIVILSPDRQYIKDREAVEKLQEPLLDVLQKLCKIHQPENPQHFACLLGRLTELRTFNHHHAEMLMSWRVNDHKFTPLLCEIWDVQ

The first experiment addresses Estrogen receptor (Homo sapiens) (UniProt P03372). Nature of the experiment: qHTS assay for small molecule agonists of estrogen receptor alpha signaling (AID 588514).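 Further: 0% = vehicle only and 100% = reference agonist; nearly all actives have a fitted effect of over 70% in size.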 As to conditions: ER-alpha-UAS-bla HEK293, beta-lactamase ratio, 18 h, percent of full estradiol response, vehicle zero; series mostly up to 76.8 µM; activation: at the top concentration. In short, it runs like this: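 Fluorescence from CCF4 cleavage reports ER-alpha-driven beta-lactamase expression in HEK 293 cells treated 18 hrs at 37 C. Data normalized to 17-beta-estradiol (20 nM) and DMSO, fitted to Hill equation.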
On the technique in general: qHTS replaces the single test concentration by a dilution series.
With `c1cc(OCC2CO2)cc(OCC2CO2)c1` (configuration not stated), the outcome was inactive. On to `CO[C@H]1/C=C/O[C@@]2(C)Oc3c(C)c(O)c4c(O)c(c5c(c4c3C2=O)NC2(CCN(CC(C)C)CC2)N=5)=NC(=O)/C(C)=C\C=C\[C@H](C)[C@H](O)[C@@H](C)[C@@H](O)[C@@H](C)[C@H](OC(C)=O)[C@@H]1C`, for which the “activation” value is -4.75% (inactive). For `ClC1=C(Cl)C(Cl)(Cl)C(Cl)=C1Cl`, the outcome was inactive. As to `Cc1cc(O)c(C(C)(C)C)cc1Sc1cc(C(C)(C)C)c(O)cc1C`, the “activation” value was -9.33% (inactive). Regarding `O=C1OC2(c3cc(Br)c(O)c(Br)c3Oc3c2cc(Br)c(O)c3Br)c2c(Cl)c(Cl)c(Cl)c(Cl)c21`, the “activation” value is -10.5% (inactive).

Another experiment deals with Bile acid receptor (Homo sapiens) (UniProt Q96RI1). The experiment can be described thus: qHTS assay for small molecule antagonists of farnesoid X receptor signaling (AID 588526). Further: potency means the concentration at half of the fitted maximal effect. On activity change, negative = inhibition: on the % scale 0 is the no-effect control and ±100 the full control effect. The following applies: HEK293T FXR-UAS-bla, beta-lactamase ratio, antagonist mode; series mostly up to 76.7 µM; activity change, negative = inhibition: at the top concentration. A digest of the protocol:
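Concentration-response titrations were fitted to the Hill equation for half-maximal inhibition and maximal response, with data normalised to 50 uM chenodeoxycholic acid and DMSO control wells. Cells: FXR-UAS-bla HEK293T, dialyzed FBS.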
Consider `Cc1cc(Nc2ccc(O)cc2)ccc1N`, for which the “activity change, negative = inhibition” value is -2.06% (inactive). `CO[C@H]1/C=C/O[C@@]2(C)Oc3c(C)c(O)c4c(O)c(c5c(c4c3C2=O)NC2(CCN(CC(C)C)CC2)N=5)=NC(=O)/C(C)=C\C=C\[C@H](C)[C@H](O)[C@@H](C)[C@@H](O)[C@@H](C)[C@H](OC(C)=O)[C@@H]1C`: the “activity change, negative = inhibition” value is -4.31% (inactive). On the same count and under the same terms, the result for `O=C=Nc1ccc(Cc2ccc(N=C=O)cc2)cc1` reads -4.79% (inactive). Take `Cc1cc(O)c(C(C)(C)C)cc1Sc1cc(C(C)(C)C)c(O)cc1C`: the Potency is 22.4 µM (active).

In the case of `c1ccc2c(c1)ccc1cc3c(ccc4ccccc43)cc12`, the “activity change, negative = inhibition” value was -0.131% (inactive). Same read-out and setting: as for `C=C(C)c1ccccc1`, the figure is -7.9% (inactive); as for `Cc1ccc(S(=O)(=O)Oc2ccc(N=Nc3ccc(-c4ccc(N=Nc5c(O)ccc6cc(S(=O)(=O)O)cc(S(=O)(=O)O)c56)c(C)c4)cc3C)cc2)cc1`, -4.49% (inactive).

A further experiment concerns the target Glucocorticoid receptor (Homo sapiens) (UniProt P04150). Nature of the experiment: qHTS assay for small molecule agonists of glucocorticoid receptor signaling (AID 588532; active means well fitted curve in the direction sought with a large enough effect in the signal ratio, with a control signal flat; the % refers to the signal ratio;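 further: 100% = dexamethasone at 0.1 µM and 0% = DMSO only wells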). As to conditions: HeLa MMTV-bla, beta-lactamase ratio, agonist, 18 h; hits give high values; percent of dexamethasone control, DMSO zero. A digest of the protocol: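 MMTV-bla HeLa, beta-lactamase reporter; medium with 1% charcoal/dextran-stripped FBS; cpds up to 92 uM, 18 h, 37 C; CCF4 readout 460/530 nm; Hill fit → EC50, efficacy vs 0.1 uM dexamethasone = 100%.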
For `c1cc(OCC2CO2)cc(OCC2CO2)c1` (configuration not stated), the activation was 4.18% (inactive) and -8.77% (inactive). Same read-out and setting: as for `CO[C@H]1/C=C/O[C@@]2(C)Oc3c(C)c(O)c4c(O)c(c5c(c4c3C2=O)NC2(CCN(CC(C)C)CC2)N=5)=NC(=O)/C(C)=C\C=C\[C@H](C)[C@H](O)[C@@H](C)[C@@H](O)[C@@H](C)[C@H](OC(C)=O)[C@@H]1C`, the figure is -2.4% (inactive). On to `ClC1=C(Cl)C(Cl)(Cl)C(Cl)=C1Cl`, for which the activation is 4.1% (inactive) and -7.79% (inactive). On the same count and under the same terms, the result for `CC(=O)Nc1ccc(C(=O)CCl)cc1` reads -4.98% (inactive) and -25.5% (inactive); that for `CC/C(=C(\c1ccccc1)c1ccc(OCCN(C)C)cc1)c1ccc(O)cc1`, 5.28% (inactive). Same read-out and setting: the result for `O=C=Nc1ccc(Cc2ccc(N=C=O)cc2)cc1` reads 5.29% (inactive) and -5.07% (inactive); that for `Cc1cc(O)c(C(C)(C)C)cc1Sc1cc(C(C)(C)C)c(O)cc1C`, 26% (inactive); that for `CCC(C)Nc1ccc(NC(C)CC)cc1` (configuration not stated), 1.29% (inactive) and -5.53% (inactive). Regarding `O=C1OC2(c3cc(Br)c(O)c(Br)c3Oc3c2cc(Br)c(O)c3Br)c2c(Cl)c(Cl)c(Cl)c(Cl)c21`, the activation was 0.908% (inactive). `O=C1OC(O)C(C(Cl)Cl)=C1Cl` (configuration not stated): the activation is -17.9% (inactive).
